This is part of a sample that, as a whole, favours compounds with a hit. Of some 83,000 tested, about 20% had one in any assay.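 How to read the values: 0–100, growth inhibition (40 = 60% inhibited); 0, no net growth; -100 to 0, cell death (-40 = 40% of starting cells died; -100 = all dead).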 Values without a mark were called inactive. Calls of active or inactive are those of the source. How the source made its calls: active means growth percent below 10; inactive means the rest.

This assay deals with COLO 205 colon. As to the kind of experiment: NCI-60 one-dose screen, 48 h (100 = growth as untreated, 0 = no growth, -100 = all killed). As to conditions: 10 µM unless noted.
Take `Nc1nc2c3ccncc3cc(-c3cccc(Cl)c3)c2c2cnccc12`: the growth was 20.9%.
For `O=C1c2cc3c(cc2-c2c1c1ccc(F)cc1c(=O)n2CCCN1CCOCC1)OCO3`, the growth is 55.1%.
For `c1ccc(CN2C(c3ccccc3)=Nc3ccccc3C2c2c[nH]c3ccccc23)cc1` (centres undefined), the growth is 18.3%.
Take `O=C1C(Cl)=C(Nc2ccc(S(=O)(=O)c3ccc(NC4=C(Cl)C(=O)c5ccccc5C4=O)cc3)cc2)C(=O)c2ccccc21`: the growth was -54.9% (active).
Take `CCc1cccc(CC)c1NC(=O)c1sc2nc3c(cc2c1N)CCCC3`: the growth was 105%.
Regarding `COc1cc2[nH]c(C(=O)c3cc(OC)c(OC)c(OC)c3)c(N)c2cc1C#CCO`, the growth was -35.8% (active).
In the case of `Cn1cc(-c2csc(-c3cn(C(=O)OC(C)(C)C)c4ccc(Br)cc34)n2)c2cccnc21`, the growth was 86%.
Turning to `Fc1cccc(-c2[nH]nc3nc(Nc4cccnc4)sc23)c1`, the growth is 15.7%.
`O=Cc1nc2ccccc2[nH]1`: the growth was 106%.
`N#C/C(=C\c1ccc(-c2ccc(Br)cc2)o1)c1nc(-c2ccco2)cs1`: the growth was 102%.
With `C[C@H]1OC(=O)/C=C/[C@@H](O)[C@@H](O)CCCCCCCC[C@@H]1O`, the growth was 95.1%.
For `C=C1C(=O)O[C@H]2[C@H]1CC/C(COC(=O)NCc1cc3ccccc3[nH]1)=C\CC[C@@]1(C)O[C@@H]21`, the growth was -52.2% (active).
The result for `Cc1ccc(-c2nn(Cc3cn(-c4cc(C)nc5ccccc45)nn3)c3ncnc(N)c23)cc1` reads 54.7%; that for `COc1ccc(-c2nc3ncccn3c2-c2nc3ccc(Br)cc3[nH]2)cc1`, 104%.

The values are drawn from PubChem BioAssay (NCI).
